# Assay outcomes (PubChem)
# ATXN viability = cell viability loss in ATXN counter-screen | S2 cells (HEK-293 line with an ATXN2-luciferase reporter) viability, CellTiter-Fluor protease fluorescence, 24 h | AID 651635 | Potency, µM (doses to about 56.7 µM), hits mostly cytotoxic | 0.49% of 400,000 active; further: nearly all actives have a fitted effect of over 40% in size
# HepG2 tox = HepG2 cytotoxicity, counter-screen for TGF-b inhibitors | Potency, µM (highest dose often 46.1 µM), without a hit: top-dose activity change, negative = cytotoxicity, actives largely listed as cytotoxic | HepG2 CAGA-GFP viability, ATP luminescence, 18 h | 0.76% of 410,000 active
#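 CellTiter-Glo luminescence gave cytotoxicity after 18 hours at 37 degrees C. The cells were HepG2 CAGA-GFP in 1% FBS DMEM, stimulated with 500 pg/mL TGF-beta after compound addition. %Activity was normalised to no-cell wells (complete cell-killing) and DMSO (no toxicity), and curves were fitted and classified.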
# ATXN2 expr inh = inhibitors of ATXN2 expression | HEK-293 ATXN2-luciferase reporter, luminescence, 24 h | Potency, µM (doses to about 57 µM), for the others: at the highest dose activity change, negative = inhibition, most hits filed as inhibitors | 0.72% of 360,000 active | AID 1745845; further: on the % scale 0 is the no-effect control and ±100 the full control effect; nearly all actives have a fitted effect of over 55% in size
#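 ATXN2-luciferase reporter cells (luciferase flanked by upstream and downstream ATXN2 gene portions) were treated 24 h at 37 °C with compounds at up to 57 uM. SteadyGlo luminescence gave expression; GF-AFC fluorescence gave viability.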
# TGFb inhibitor = TGF-b pathway inhibition | HepG2 CAGA-GFP TGF-b/SMAD3 reporter, GFP fluorescence, 18 h; TGF-beta stimulated, 500 pg/mL final | Potency, µM (highest dose often 46.1 µM), for inactives: at the highest dose activity, negative = inhibition, usual class: inhibitors | 1.2% of 410,000 active | AID 588855; further: on the % scale 0 is the no-effect control and ±100 the full control effect; nearly all actives have a fitted effect of over 65% in size
#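 Cell-based qHTS in HEPG2 carrying a CAGA-GFP Smad reporter; compounds added before 500 pg/mL final TGF-beta, 18 h incubation at 37 degrees C, GFP fluorescence quantified per cell by imaging cytometry.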
# HT1080 IDH1KD tx = toxicity to HT-1080 IDH1 knockdown cells (counter line); HT-1080 IDH1 knockdown viability, ATP luminescence, 48 h; Potency, µM (highest dose often 46.1 µM), for the others: at the highest dose activity, negative = toxicity, usual class: cytotoxic; 2% of 360,000 active; AID 686971;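 further: 0% = DMSO wells and -100% = cell-free medium wells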
#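 After a 2 h attachment period, IDH1KD HT-1080 cells took pin-transferred compound for 48 h at 37 °C; ATP-based luminescence after 10 min room-temperature reagent incubation reported viability.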
# HT1080-NT tox = kills 2HG-producing HT-1080-NT fibrosarcoma cells. HT-1080-NT fibrosarcoma viability, CellTiter-Glo ATP luminescence, 48 h. Potency, µM (doses to about 46.1 µM), inactives show at the highest dose activity, negative = less viability, usual class: cytotoxic. AID 686970. 1.6% of 360,000 active;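 further: NT is the 2HG producing partner of a matched IDH1 knockdown line; 0% = DMSO-treated cells and -100% = media-only wells without cells; nearly all actives have a fitted effect of over 55% in size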
#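 Read-out is CellTiter-Glo luminescence after 10 minutes at room temperature, following 48 hours' compound treatment of HT-1080-NT cells (750 cells/well, RPMI, 5% FBS, 37 degrees C).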
# * hit, by the source's call; i = inactive; ? = inconclusive; · = no result shown; ! = not active in a repeat. The list is not random: actives were taken first. Their share in the collection is about 3.8%. The call rests on the fitted dose curve; in most records, active means well fitted curve in the direction sought with a large enough effect; inconclusive means small, poorly fitted or top-dose-only effect, or another doubt; inactive means no such curve, though single readings can be large; an effect the other way counts as inactive or inconclusive. Potency means the concentration at half of the fitted maximal effect.
SMILES,ATXN viability,HepG2 tox,ATXN2 expr inh,TGFb inhibitor,HT1080 IDH1KD tx,HT1080-NT tox
C[C@H]1CCC[C@@H](O)CCC/C=C/c2cc(O)cc(O)c2C(=O)O1,?,-56.8%,14.1µM*,?,8.91µM*,?
O=C(c1ccc2c(c1)N(Cc1ccc(F)cc1Cl)C(=O)c1ccccc1S2)N1CCC2(CC1)OCCO2,·,-19.1%,·,11.2µM*,·,·
CN(Cc1cccc(-c2ccncc2)c1)C(=O)Oc1ccccc1Cl,?,·,?,·,-29.4%,-16.6%
CCCC[C@@H](C)C[C@@H](C)C(=O)N(C)[C@@H](CC(C)C)C(=O)N[C@H](C(=O)N(C)[C@H](C(=O)N1C[C@@H](O)C[C@H]1C(=O)N1C(=O)C=C[C@@H]1C)C(C)C)C(C)OC(C)=O (stereo not given in full),·,-112.8%,?,?,0.116µM*,0.0291µM*
COC(=O)c1cn(Cc2ccc(F)cc2)c2ccccc12,i,9.3%,·,7.9%,?,-21.0%
O=C(COc1ccc(Br)cc1)N1CCN(C2CCCC2)CC1,i,-5.1%,1.6%,0.9%,-4.0%,-0.8%
CN1CCN(CCOC2c3ccccc3CSc3ccc(Cl)cc32)CC1 (stereo not given),?,-45.9%,-26.3%,?,?,16.4µM*
CC(=O)O[C@H]1[C@H]2O[C@]23[C@@H]2CC[C@]4(O)C[C@@H](O)CC[C@]4(C)C2CC[C@]3(C)[C@H]1c1ccc(=O)oc1 (stereo not given in full),?,-60.1%,0.316µM*,3.55µM*,0.0146µM*,0.82µM*
COc1ccc2c3c1O[C@H]1[C@@H](O)C=C[C@H]4[C@@H](C2)NCC[C@@]341,i,·,·,·,·,·
O=c1[nH]c2ccccc2n1C1CCN(C(CCc2ccccc2)c2nnnn2Cc2ccccc2)CC1 (stereo not given),8.91µM*,-91.0%,8.91µM*,?,6.51µM*,7.31µM*
CCNC(=O)CCSc1nc2cc(Cl)ccc2o1,i,2.7%,1.3%,?,15.7%,17.3%
COc1ccc(CC(=O)N2C[C@H]3C[C@@H](C2)c2cccc(=O)n2C3)cc1,i,4.6%,4.1%,13.7%,0.1%,11.7%
CCn1nc(-c2ccccc2)nc2c(=O)n(C)c(=O)nc1-2,·,-95.9%,28.2µM*,0.562µM*,5.8µM*,4.11µM*
C[C@H]1[C@@H](OS(=O)(=O)O)C[C@@H]2C[C@H]([C@@H](O)c3cc(=O)[nH]c(=O)[nH]3)NC3=NC[C@H]1N32,i,-7.7%,10µM*,2.51µM*,·,2.06µM*
C=C1C(=O)[C@@]23C[C@H]4[C@@H]5[C@@]6(C)CCC[C@@]57[C@@H]2[C@@H](O)[C@@H]1C[C@H]3[C@H]7N4C6,7.94µM*,-48.3%,?,12.6µM*,?,?
Oc1c(Cl)cccc1Cc1cc(Cl)cc(Cl)c1O,i,-29.3%,?,11.2µM*,?,?
Cc1ccc(S(=O)(=O)N(CC(=O)NCCSc2ccc(Cl)cc2)c2ccccc2C)cc1,?,-10.7%,-21.6%,?,·,·
CCOc1ccc(NC(=O)Cn2c(=O)oc3cc(S(=O)(=O)N4CCC(C)CC4)ccc32)cc1,i,-46.7%,?,?,·,·
COc1cccc(C(c2nnnn2C2CCCCC2)N2CCC3(CC2)C(=O)NCN3c2ccccc2)c1OC (stereo not given),?,-3.3%,?,22.4µM*,?,?
COc1ccc(OC(=O)N2C/C(=C/c3ccccc3)C(=O)/C(=C\c3ccccc3)C2)cc1,31.6µM*,-5.0%,?,?,8.2µM*,10.3µM*
CCN(CC)C(=O)c1ccc(NC(=O)c2cccc(C(F)(F)F)c2)cc1,i,-12.9%,-10.8%,-12.6%,11.0%,2.4%
COC(=O)C1CN(C#N)N(c2ccc(Cl)cc2)C12c1ccccc1-c1ccccc12 (stereo not given),3.98µM*,3.55µM*,3.98µM*,5.01µM*,3.66µM*,3.26µM*
NS(=O)(=O)c1ccc(N=Cc2c(O)n(C3CCCCC3)c(=O)n(C3CCCCC3)c2=O)cc1,·,-111.3%,?,15.8µM*,?,?
CCCOc1ccc(C(=O)Nc2ccc(-c3cc4ccccc4oc3=O)c(C)c2)cc1,?,-22.0%,?,-28.5%,·,·
COC(=O)C1=C(c2cc3ccccc3o2)C[C@@H]2CC[C@H]1N2C(=O)NCc1ccc(C(F)(F)F)cc1,i,-21.0%,8.0%,2.8%,?,20.6µM*
SMILES,ATXN viability,HepG2 tox,ATXN2 expr inh,TGFb inhibitor,HT1080 IDH1KD tx,HT1080-NT tox
CC(=O)C1=C(O)C2(C)c3c(O)c(C)c(O)c(C(C)=O)c3OC2CC1=O (stereo not given),i,-50.6%,·,?,-29.7%,?
C[C@]12CC[C@H](O)C[C@H]1CC[C@@H]1[C@@H]2CC[C@]2(C)[C@@H](C3=CC(=O)OC3)CC[C@]12O,?,-42.3%,0.316µM*,?,0.259µM*,0.517µM*
Oc1cccc2cccnc12,12.6µM*!,5.62µM*,11.2µM*!,3.55µM*,·,·
O=c1[nH]c2ccccc2n1C1CCN(C(c2ccccc2OC(F)(F)F)c2nnnn2Cc2ccccc2)CC1 (stereo not given),10µM*,-38.6%,17.8µM*,11.2µM*,?,25.9µM*
O=C1C=CC[C@@H]2[C@H]3CCCN4CCC[C@@H](CN12)[C@@H]34,·,·,1.53µM*,·,·,·
CN(C)C(=O)O/N=C(\N)COc1ccc(C(C)(C)C)cc1,?,-98.2%,·,?,20.6µM*,11.6µM*
O=C(c1ccccc1)C(CN1CCCC1)c1ccccc1 (stereo not given),·,5.62µM*,?,?,13µM*,20.6µM*
O=C(Oc1ccc2ccc(OC(=O)N3CCCCCC3)cc2c1)N1CCCCCC1,?,8.6%,-11.1%,?,1.9%,4.2%
Cc1ccc2c(C)c3ccc4ccccc4c3c[n+]2c1,i,-8.9%,?,?,23.1µM*,-29.4%
COC(=O)c1cn(C(=O)c2cccc3ccccc23)c2ccccc12,?,14.0%,·,8.4%,13µM*,11.6µM*
O=c1oc2ccccc2c(O)c1C(CC(O)c1ccc(-c2ccc(Br)cc2)cc1)c1ccccc1 (stereo not given),i,·,8.9%,·,·,·
O=C(Nc1ccc2nc(SCC(=O)N3CCOCC3)sc2c1)c1ccc(Cl)cc1,·,-23.7%,·,?,·,·
CCOc1ccc(S(=O)(=O)Nc2cccc(C(=O)N3CCN(c4ccccn4)CC3)c2)cc1,?,-0.2%,·,-12.3%,-17.9%,-5.3%
COc1cccc(OC)c1-c1nn2c(-c3n[nH]c4c3CCC4)nnc2s1,·,-19.2%,·,?,·,·
ClCCN(CCCl)c1ccc(C=Nc2ccc(/C=C/c3ccncc3)cc2)cc1,·,-23.9%,·,-8.8%,·,·
O=C(CCCCCCCCCCC(=O)NCc1cccnc1)NCc1cccnc1,i,-15.5%,26.5%,6.1%,4.61µM*,?
CCC(=O)N1N=C(c2c(O)n(C)c(=O)n(C)c2=O)CC1c1ccccc1 (stereo not given),?,4.9%,·,-23.2%,6.51µM*,?
